“And” between values parts separate entries of the source, which are not always exact repeats. Equal values may be shown once. About 83,000 compounds went through this panel and 20% of them were active in at least one assay; those are over-represented in the sample as a whole.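 A percent growth of 40 corresponds to 60% growth inhibition; 0 means no net growth; -100 means all cells died. Active threshold: below 10.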 The source made the active and inactive calls.
Assays:
Test in all cases: NCI-60 one-dose screen, 48 h (100 = growth as untreated, 0 = no growth, -100 = all killed)
SR leukemia = conditions: 10 µM unless noted
RPMI-8226 leukemia = conditions: 10 µM unless noted
OVCAR-5 ovarian = conditions: 10 µM unless noted
OVCAR-4 ovarian = conditions: 10 µM unless noted
SK-OV-3 ovarian = conditions: 10 µM unless noted
IGROV1 ovarian = conditions: 10 µM unless noted
OVCAR-3 ovarian = conditions: 10 µM unless noted
HS 578T breast = conditions: 10 µM unless noted
NCI/ADR-RES ovarian = conditions: 10 µM unless noted
T-47D breast = conditions: 10 µM unless noted
BT-549 breast = conditions: 10 µM unless noted
SW-620 colon = conditions: 10 µM unless noted
MCF7 breast = tested on: MCF7 breast
HCT-116 colon = conditions: 10 µM unless noted
HCC-2998 colon = conditions: 10 µM unless noted
KM12 colon = conditions: 10 µM unless noted
MDA-MB-435 melanoma = conditions: 10 µM unless noted
OVCAR-8 ovarian = conditions: 10 µM unless noted

SMILES | growth (SR leukemia) | growth (RPMI-8226 leukemia) | growth (OVCAR-5 ovarian) | growth (OVCAR-4 ovarian) | growth (SK-OV-3 ovarian) | growth (IGROV1 ovarian) | growth (OVCAR-3 ovarian) | growth (HS 578T breast) | growth (NCI/ADR-RES ovarian) | growth (T-47D breast) | growth (BT-549 breast) | growth (SW-620 colon) | growth (MCF7 breast; 100 µM) | growth (HCT-116 colon) | growth (HCC-2998 colon) | growth (KM12 colon) | growth (MCF7 breast; 10 µM) | growth (MDA-MB-435 melanoma) | growth (OVCAR-8 ovarian)
O=C(Nc1ccc(F)cc1)ON=C1CCCCC1 | 84.9% [100 µM] (inactive) | 93.9% [100 µM] (inactive) | 97.9% [100 µM] (inactive) | 99.1% [100 µM] (inactive) | 129% [100 µM] (inactive) | 102% [100 µM] (inactive) | 108% [100 µM] (inactive) | 99% [100 µM] (inactive) | 105% [100 µM] (inactive) | 79% [100 µM] (inactive) | 106% [100 µM] (inactive) | 99.8% [100 µM] (inactive) | 98.2% (inactive) | 99.2% [100 µM] (inactive) | 106% [100 µM] (inactive) | 92.9% [100 µM] (inactive) | – | – | –
Nc1nc(N)c2c(ccc3c2ccn3Cc2cccc([N+](=O)[O-])c2)n1 | 110% (inactive) | 19.4% (inactive) | -96.9% (active) | -79.2% (active) | – | -90% (active) | -93.9% (active) | -58.2% (active) | 22.5% (inactive) | -67% (active) | -91.4% (active) | -91.8% (active) | – | -84.9% (active) | -86% (active) | -92.3% (active) | -79.2% (active) | – | –
CC1OC2CC(=O)OC2C2=C1C(=O)c1c(O)cccc1C2=O (configuration not stated) | -30% (active) | -9.64% (active) | -75.2% (active) | -98.5% (active) | 21% (inactive) | – | -97.9% (active) | 5.97% (active) | -6.77% (active) | -30.1% (active) | -98.5% (active) | -76.4% (active) | – | -97.8% (active) | -97.4% (active) | 24.7% (inactive) | -45.2% (active) | -68% (active) | –
N#CC1C(=O)SC2c3ccccc3C(=O)c3ccccc3C12 (configuration not stated) | 90.1% (inactive) | 94.6% (inactive) | 105% (inactive) | 99.1% (inactive) | 98.2% (inactive) | 110% (inactive) | 109% (inactive) | 96.2% (inactive) | 104% (inactive) | 89% (inactive) | 101% (inactive) | – | – | 102% (inactive) | 102% (inactive) | 96.6% (inactive) | 98.9% (inactive) | – | –
CCOC(=O)/C(=C\c1ccc(-c2ccccc2)cc1)C(C)=O | 95.9% (inactive) | – | 96.7% (inactive) | 105% (inactive) | 116% (inactive) | 101% (inactive) | 98.2% (inactive) | 103% (inactive) | 103% (inactive) | 105% (inactive) | 98.8% (inactive) | 101% (inactive) | – | 103% (inactive) | 95.2% (inactive) | 104% (inactive) | 93.3% (inactive) | – | 113% (inactive)
N#CSCc1c(Cl)cccc1Cl | 59.5% (inactive) | – | 106% (inactive) | 35.2% (inactive) | 96.6% (inactive) | 11.5% (inactive) | 4.78% (active) | 80.6% (inactive) | 95.4% (inactive) | 79.9% (inactive) | 88.4% (inactive) | 34.7% (inactive) | – | 4.1% (active) | 70% (inactive) | 48.1% (inactive) | 33.3% (inactive) | 29.6% (inactive) | 100% (inactive)
CCOC(=O)/C=C/c1ccc([N+](=O)[O-])o1 | 16.2% (inactive) | – | 75% (inactive) | 97.4% (inactive) | 106% (inactive) | 77.5% (inactive) | 17.1% (inactive) | 98.1% (inactive) | 50.6% (inactive) | – | 62.7% (inactive) | 8.72% (active) | – | -54.3% (active) | 95.7% (inactive) | 87.4% (inactive) | 25.5% (inactive) | 44% (inactive) | 11.4% (inactive)
COC(=O)Nc1nc2ccc(C(=O)c3ccccc3)cc2[nH]1 | 19.8% (inactive) and 2.51% (active) | – | 20.7% (inactive) and 47.1% (inactive) | 52.6% (inactive) and 72.1% (inactive) and 39.6% (inactive) | 22.8% (inactive) and 28.9% (inactive) and 32.6% (inactive) | 43.2% (inactive) and 13.7% (inactive) and -39.8% (active) | -50.1% (active) and -60.4% (active) and -59.4% (active) | 35.5% (inactive) and 15.8% (inactive) and 21.6% (inactive) | -28.8% (active) and 4.68% (active) and -3.41% (active) | 36.8% (inactive) and 82.6% (inactive) and 77.2% (inactive) | 63.9% (inactive) and 63% (inactive) and 51.4% (inactive) | 24.2% (inactive) and 25% (inactive) and 19.4% (inactive) | – | 19.9% (inactive) and 9.73% (active) and 13.3% (inactive) | 57.3% (inactive) and 2.48% (active) and 23.8% (inactive) | 11.2% (inactive) and -7.2% (active) and 3.76% (active) | 21.4% (inactive) and 18.4% (inactive) and 8.91% (active) | – | 22% (inactive) and 20.6% (inactive) and 22.1% (inactive)

From PubChem BioAssay (NCI)
